Compound activity from PubChem BioAssay.
The list is not random: actives were taken first. Their share in the collection is about 19%.
IL1B secr inh = inflammasome signaling inhibition, IL-1 beta readout | THP-1 LPS/ATP IL-1B secretion, AlphaLISA, 16 h; active compounds read low | activity change, % at 57.5 µM | 360,000 tested, 4.7% active | AID 743279; in the data active = activity change below about -50%; inconclusive = mostly about -30% to -49%
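Secreted IL-1B measured by AlphaLISA bead assay after 16 h compound exposure of THP-1 cells; compounds (final up to 57.5 uM) added 1 h before LPS (250 ng/mL) and ATP (1.25 mM) stimulation; lower signal means less secretion.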
HT1080NT lethal = kills 2HG-producing HT-1080-NT fibrosarcoma cells; HT-1080-NT fibrosarcoma viability, CellTiter-Glo ATP luminescence, 48 h; Potency, µM (highest dose often 46.1 µM), without a hit: top-dose activity, negative = less viability, most hits filed as cytotoxic; 360,000 tested, 1.6% active;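 also: NT is the 2HG producing partner of a matched IDH1 knockdown line; potency is read from the fitted curve at half-maximal effect; 0% = DMSO-treated cells and -100% = media-only wells without cells; nearly all actives have a fitted effect of over 55% in size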
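Read-out is CellTiter-Glo luminescence after 10 minutes at room temperature, following 48 hours' compound treatment of HT-1080-NT cells (750 cells/well, RPMI, 5% FBS, 37 degrees C).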
HT1080 IDH1KD tx = toxicity to HT-1080 IDH1 knockdown cells (counter line); HT-1080 IDH1 knockdown viability, ATP luminescence, 48 h; Potency, µM (highest dose often 46.1 µM), without a hit: at the highest dose activity, negative = toxicity, actives largely listed as cytotoxic; 360,000 tested, 2% active; AID 686971;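 also: potency is read from the fitted curve at half-maximal effect; 0% = DMSO wells and -100% = cell-free medium wells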
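IDH1KD HT-1080 cells, 750/well, RPMI + 5% FBS; compound pinned after 2 h settling; 48 h, 37 °C; CellTiter-Glo luminescence; % activity normalised to DMSO and no-cell wells; curves fitted, classed by r2 and efficacy.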
TDP1 cell CPT = DT40-hTDP1 cell growth loss with CPT. chicken DT40 Tdp1-/-;hTDP1 cells + 20 nM CPT, ATP luminescence, 48 h. Potency, µM (highest dose often 46.2 µM), for inactives: top-dose activity change, negative = growth inhibition, actives largely listed as inhibitors. 420,000 tested, 12% active. AID 686979; also: potency is read from the fitted curve at half-maximal effect; nearly all actives have a fitted effect of over 55% in size
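Chicken DT40 Tdp1-/- cells stably complemented with human TDP1 were seeded at 400 cells/well in medium containing 20 nM camptothecin, exposed to pin-transferred compounds, and grown at 37 °C for at least 48 hr. Viability was read as ATP luminescence.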
DT40 TDP1 no CPT = qHTS for Inhibitors of human tyrosyl-DNA phosphodiesterase 1 (TDP1): qHTS in cells in absence of CPT. Potency, µM (highest dose often 46.2 µM), inactives show at the highest dose activity change, negative = growth inhibition, actives largely listed as inhibitors. AID 686978, 2013. 420,000 tested, 15% active. DT40 Tdp1-/- hTDP1 cells, no CPT, ATP luminescence, 48 h; also: potency is read from the fitted curve at half-maximal effect; nearly all actives have a fitted effect of over 55% in size
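Growth of hTDP1-complemented DT40 Tdp1-knockout cells is measured by ATP luminescence after at least 48 hr compound exposure at 37 °C, with DMSO substituting for the 20 nM CPT used in the parallel screen.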
ELG1 DNA repair = blocks ELG1-dependent DNA repair in HEK293T cells | Potency, µM (highest dose often 46.1 µM), for the others: at the highest dose activity change, negative = inhibition, hits mostly inhibitors | AID 504467 | HEK293T ELG1-luciferase reporter, luminescence, 16 h; DNA damage induced by 5-fluorouridine | 330,000 tested, 2.3% active; also: potency is read from the fitted curve at half-maximal effect; nearly all actives have a fitted effect of over 55% in size
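Cells (2,000 per well) received 5-fluorouridine plus test compound or DMSO and were incubated 16 hr at 37 °C, 5% CO2. Luciferase activity was read by luminescence 30 min after ONE-Glo addition; signal suppression marked inhibition of damage-induced ELG1 function.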
* = called active by the depositor; u = inconclusive; x = not tested or not shown; [ ] = dose if it differs, or a comment. Unless noted, calls follow the shape of the dose curve; as a rule, active = well fitted curve in the direction sought with a large enough effect; inconclusive = small, poorly fitted or top-dose-only effect, or another doubt; inactive = no such curve, though single readings can be large; an effect the other way counts as inactive or inconclusive. Unless noted, % is scaled to controls: 0 for no effect and ±100 for the full control effect.

SMILES | IL1B secr inh | HT1080NT lethal | HT1080 IDH1KD tx | TDP1 cell CPT | DT40 TDP1 no CPT | ELG1 DNA repair
CC(=O)Nc1cccc(-c2ccnc3c2CC(C(=O)NC(C)C)O3)c1 (configuration not stated) | -16.8 | -3.2% | 18.0% | -21.7% | u | x
CCCC1=Nc2cc(C(=O)N3CCC(C(N)=O)CC3)ccc2Sc2ccccc21 | 0.0 | -4.8% | -6.8% | -16.8% | -11.4% | 0.5%
Cc1cc(C)cc(NC(=O)Cn2nnc(C(=O)NCc3ccc4c(c3)OCO4)c2N)c1 | 64.0 | 18.4µM* | u | -4.3% | -0.4% | 21.3%
O=c1cc(C(F)(F)F)[nH]c2ccc(OC(F)(F)F)cc12 | x | u | 20.6µM* | 20.6µM* | 13µM* | u
CCOC(=O)c1c(-c2ccc(-c3ccccc3)cc2)csc1NC(=O)CCN1CCOCC1 | -50.0* | u | u | 18.4µM* | 14.6µM* | u
S=C(N/N=C1\CCc2ccccc21)NC1CCCCC1 | 39.2 | -3.1% | -14.5% | u | 23.1µM* | u
CC(=O)Nc1cc(C(=O)N2CCN(c3ccccc3)CC2C)cc2ncn(CCc3ccccn3)c12 (configuration not stated) | x | x | x | -10.8%[9.04 µM] | -13.6% | x
COc1ccc(C2CC(=O)c3cc(-c4nc(-c5cccc([N+](=O)[O-])c5)cs4)c(=O)n(-c4ccc(OC)cc4)c3C2)cc1 (configuration not stated) | x | x | x | -2.3% | 6.7% | x
O=C(/C=C/c1cccc(F)c1)N1CCc2ccccc21 | 4.1 | -4.3% | -9.3% | -12.8% | u | u
O=C(Nc1ccc2oc(-c3cccnc3)nc2c1)c1ccc(-c2ccc(OC(F)(F)F)cc2)o1 | x | x | x | u | 20.6µM* | x
Cc1ccccc1CCNC(=O)c1ccc(Cl)c(S(=O)(=O)N2CC(C)OC(C)C2)c1 (configuration not stated) | -8.2 | 1.6% | -21.6% | 18.4µM* | u | u
CCOC(=O)c1c(-c2ccccc2)csc1NC(=O)CCN1C(=O)c2ccccc2C1=O | 0.0 | 11.7% | 8.0% | 2.2% | u | u
COc1ccc(/C=C/C(=O)OCC(=O)NCCC2=CCCCC2)cc1OC | 9.8 | -14.8% | -4.9% | u | 16.4µM* | 5.8%
CCOC(=O)c1[nH]c(C)c(CCC(=O)N2CCN(c3ccc(Cl)cc3)CC2)c1C | x | x | x | u | 23.1µM* | x
CCN(CCn1cccn1)C(=O)c1cc(COc2cc(C)ccc2C)on1 | 10.4 | -11.4% | -17.1% | 18.4µM* | u | u
COc1ccc(N2CCN(c3ccnc4cc(Cl)ccc34)CC2)cc1 | -56.2* | 1.3% | 7.7% | u | 18.4µM* | -6.4%
CCc1c(C)nc2[nH]ncn2c1=O | 25.7 | 6.6% | 7.0% | 0.3% | -4.6% | x
COc1ccc(CN2CCOc3ccc(C(O)c4cccnc4)cc3C2)c(OC)c1OC (configuration not stated) | x | x | x | -8.6%[9.04 µM] | -28.6% | x
CCCNS(=O)(=O)/C=C/c1ccccc1 | -3.3 | 13.8% | 0.9% | 8.8% | 2.2% | 8.6%
COc1ccc(Oc2ncc3ncc(=O)n(-c4ccc(OC)cc4)c3n2)cc1 | x | x | x | -5.4% | -25.6% | x
c1ccc2oc(-c3[nH]ncc3CN(Cc3ccncc3)CC3CCCO3)cc2c1 (configuration not stated) | -1.3 | 8.0% | 0.7% | u | 25.9µM* | 9.2%
O=C(O)c1n[nH]c2c1CC(C1CCCCC1)CC2 (configuration not stated) | -9.8 | -17.8% | -0.1% | -23.4% | -8.9% | 16.0%
COc1ccc(CC(=O)Nc2nc3ccc(F)cc3s2)cc1S(=O)(=O)N1CCOCC1 | -59.1* | -17.6% | u | u | u | u
N[C@@]1(C(=O)O)CN[C@H](C(=O)O)C1 | x | x | x | -3.6% | -13.8% | x
CN(C)CCCn1c(SCC(=O)Nc2nccs2)nnc1-c1ccncc1 | -13.0 | -0.8% | -2.9% | -27.4% | -7.9% | u
SMILES | IL1B secr inh | HT1080NT lethal | HT1080 IDH1KD tx | TDP1 cell CPT | DT40 TDP1 no CPT | ELG1 DNA repair
COc1ccc(N(C)S(=O)(=O)c2ccc(Cl)c(C(=O)NCC(C)(C)N3CCOCC3)c2)cc1 | 0.0 | 12.0% | -6.7% | 9.2µM* | 9.2µM* | -12.8%
COc1cc(NC(=S)N2CCN(c3ccccn3)CC2)c(OC)cc1Cl | -3.8 | -0.4% | -2.8% | -14.5% | u | -16.2%
COc1ccc(-c2noc(CCC(=O)NCc3ccc(C)cc3)n2)cc1 | x | x | x | -28.2% | -13.9% | x
CCCCc1ccc(C(=O)Nc2ccc3nc(N4CCN(CC)CC4)cc(C)c3c2)cc1 | x | x | x | 3.66µM* | 2.91µM* | x
O=C(NCCN1Cc2ccccc2OC(c2ccccc2F)C1)c1cncs1 (configuration not stated) | x | x | x | -2.4%[9.04 µM] | u | x
Cc1ccc(-c2nnc(Nc3ccc(C(=O)N(C)C)cc3)c3ccccc23)cc1S(=O)(=O)N(C)C | x | x | x | 23.1µM* | 10.3µM* | x
COc1ccc(CN2CCN(Cc3ccc(C(F)(F)F)cc3)CC2)c(OC)c1 | -23.8 | -12.7% | -13.5% | 20.6µM* | 14.6µM* | -21.5%
CCc1ccccc1NC(=O)C1CCCN(c2ncnc3onc(-c4ccc(F)cc4)c23)C1 (configuration not stated) | -13.3 | -0.2% | u | u | u | -23.4%
Cc1ccc(CNc2nc3ccccc3n2C)cc1 | -3.6 | -8.5% | -6.5% | -24.9% | u | u
COc1ccc2cc(C(=O)N/N=C/c3sc4ccccc4c3O)ccc2c1 | 1.3 | u | u | 10.3µM* | 7.31µM* | 18.2%
Cc1ccc(S(=O)(=O)N(C)C[C@@H]2Oc3ccc(NS(C)(=O)=O)cc3CC(=O)N([C@H](C)CO)C[C@@H]2C)cc1 | 3.4 | -19.6% | 0.0% | -14.2% | -10.9% | 15.8%
COc1ccc2cc3cc(C(=O)NCCN4CCN(Cc5ccccc5)CC4)oc3nc2c1 | -67.4* | -0.2% | -9.9% | -28.3% | 20.6µM* | 3.7%
COC(=O)c1cn([C@@H]2C[C@@H](C(=O)Nc3cccc(SC)c3)N(C3CCCC3)C2)nn1 | x | x | x | 3.0%[9.04 µM] | -23.6% | x
CC1CCN(C2=C(NS(=O)(=O)c3ccc(Br)cc3)C(=O)c3ccccc3C2=O)CC1 | u | 18.4µM* | -24.0% | u | 18.4µM* | -3.0%
COc1ccc(C(=O)NCCSc2c[nH]c3ccccc23)cc1OC | x | x | x | u | 20.6µM* | x
COc1cccc(Cn2cnc3c2c(=O)n(C)c(=O)n3C)c1 | x | x | x | 11.6µM* | 11.6µM* | x
